Data: PubChem BioAssay AID1220 (Sanford-Burnham Center for Chemical Genomics, 2008)
“And” between values parts separate entries of the source, which are not always exact repeats. Equal entries are not always repeated. Out of some 190,000 compounds screened, about 1,300 (0.68%) were called active. No stated cut-off is given here; in the data, active means inhibition above about 50%; inactive means the rest. Only a selection was taken, and actives are over-represented in it overall. Some compounds were tested as several samples or in several runs, with calls that do not always agree.

Molecular target: Mannose-6-phosphate isomerase (Homo sapiens) (UniProt P34949)
Assay: human PMI inhibitors, high substrate, primary screen, biochemical, fluorescence intensity, high mannose 6-phosphate (AID 1220)
Details: recombinant PMI enzyme, coupled fluorescence intensity; at 20 µM; stronger effect = higher value

Sequence of Mannose-6-phosphate isomerase (Homo sapiens) (P34949 whole entry, looked up): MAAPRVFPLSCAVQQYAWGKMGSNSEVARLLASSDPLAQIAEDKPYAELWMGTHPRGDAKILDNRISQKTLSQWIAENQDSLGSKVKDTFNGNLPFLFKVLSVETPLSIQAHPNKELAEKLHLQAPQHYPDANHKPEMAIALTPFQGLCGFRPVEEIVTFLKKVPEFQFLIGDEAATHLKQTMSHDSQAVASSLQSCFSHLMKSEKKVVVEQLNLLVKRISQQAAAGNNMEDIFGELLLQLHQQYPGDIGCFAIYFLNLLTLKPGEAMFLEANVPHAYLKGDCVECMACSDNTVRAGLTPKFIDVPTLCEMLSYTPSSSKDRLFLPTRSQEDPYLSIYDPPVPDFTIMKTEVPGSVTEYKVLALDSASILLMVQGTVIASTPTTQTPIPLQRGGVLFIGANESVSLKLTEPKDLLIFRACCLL

SMILES	inhibition
CCOc1cc2[nH]c(=O)n(CCCN3CCN(c4ccc(OC)cc4)CC3)c(=O)c2cc1OCC	21.4% (inactive)
O=[N+]([O-])c1cc(C(F)(F)F)ccc1NCCOc1ccccc1	9% (inactive)
CC1CCC(C(C)C)C(OC(=O)COC(=O)c2cccn2C)C1 (stereo unspecified)	16% (inactive)
CSc1nc2c(c(=O)n1C)SC(C)C2 (stereo unspecified)	4.1% (inactive)
CN1CCCN(C(=O)CNC(=O)Cc2ccccc2)CC1	4.9% (inactive)
c1ccc2[nH]c(-c3ccnc4ccccc34)nc2c1	51.2% (active) and -1.5% (inactive)
Oc1c(Br)cc(Br)cc1C=Nc1ccc2c(c1)OCO2	48.6% (inactive)
O=c1c2ccccc2c2ccccc2c(=O)n1-c1ccccc1	-1.1% (inactive)
COc1ccc(NCc2nnc(SCC(=O)Nc3ccc(OC)cc3)n2C)cc1	-0.9% (inactive)
CC1(C)Oc2ccc3ccc(=O)oc3c2/C(=C/Nc2ccc(O)cc2)C1=O	14.8% (inactive)
CCNC(=O)Nc1ccccc1C(=O)OC	-5.5% (inactive)
CC(=O)c1cccc(NC(=O)/C(=C\c2cccnc2)NC(=O)c2ccco2)c1	-6.2% (inactive)
CCOc1ccccc1C1N(c2ccc(OC)cc2)C(=O)C2CCCN21 (stereo unspecified)	2.6% (inactive)
COc1ccccc1NC1=C(NC(C)=O)C(=O)c2ccccc2C1=O	60.1% (active)
CCc1ccc(OCC(=O)OCC(=O)c2ccc3c(c2)NC(=O)CO3)cc1	5% (inactive)
COCC(=O)N/N=C/c1c(C)[nH]n(-c2ccccc2)c1=O	-4.5% (inactive)

SMILES	inhibition
Cc1c(Cl)sn(-c2ccc(Cl)cc2)c1=O	-4.6% (inactive)
Cc1ccc(NS(=O)(=O)c2ccc3[nH]c(=O)c(=O)[nH]c3c2)cc1Cl	14.3% (inactive)
CC(=O)c1cccc(N2C(=NC(=O)C(C)C)SC3CS(=O)(=O)CC32)c1 (stereo unspecified)	10.5% (inactive)
CC(=O)OCCCNc1cc(SCc2ccco2)c2nonc2c1[N+](=O)[O-]	40.1% (inactive)
COc1ccc(N=Cc2sc(O)c3ccccc23)cc1	8.8% (inactive)
C/C=C(\C)CN1CCc2cc(OC)c(OC)cc2C1	-34.9% (inactive)
CCCC[n+]1ccn(C2=C([O-])c3ccccc3C(=O)/C2=N\S(=O)(=O)c2ccccc2)c1	46.3% (inactive)
O=C(Cn1c(NCCCO)nc2ccccc21)c1cccc(Br)c1	4.9% (inactive)
Cc1nc(C#N)c(N/N=C/c2c(F)cccc2Cl)o1	53.3% (active)
Cc1nn(-c2ccccc2)c(C)c1/C=C/C(=O)OCC(=O)NC1CCS(=O)(=O)C1 (stereo unspecified)	-6.3% (inactive)
CCCCn1c(NC(C)=O)c(C#N)c2nc3ccccc3nc21	57% (active)
CC1=NC(C)(C)Cc2ccccc21	11% (inactive)
Nc1cc(Cl)ccc1Oc1ccc(Cl)cc1	-1.6% (inactive)
CCOC(=O)c1c(C)oc2c1cc(O)c1ccccc12	54.3% (active)
OC1(c2cccs2)CN(c2ccccc2)C2=[N+]1CCCC2 (stereo unspecified)	-12% (inactive)
